The list is not random: actives were taken first. Their share in the collection is about 0.49%.
EPAC2 agonist = qHTS for Agonist of cAMP-regulated guanine nucleotide exchange factor 4 (EPAC2): primary screen; EPAC2 activation, biochemical qHTS; response scale: 100% = 6.5 mM cAMP response; AID 720711, 2013; Potency, µM (titrated, usually from 154 µM), for inactives: at the highest dose activation, most hits filed as activators; hit rate 0.079% among 360,000; Rap guanine nucleotide exchange factor 4 (Homo sapiens), Q8WZA2; note: nearly all actives have a fitted effect of over 50% in size
Target sequence (Q8WZA2 whole entry, looked up): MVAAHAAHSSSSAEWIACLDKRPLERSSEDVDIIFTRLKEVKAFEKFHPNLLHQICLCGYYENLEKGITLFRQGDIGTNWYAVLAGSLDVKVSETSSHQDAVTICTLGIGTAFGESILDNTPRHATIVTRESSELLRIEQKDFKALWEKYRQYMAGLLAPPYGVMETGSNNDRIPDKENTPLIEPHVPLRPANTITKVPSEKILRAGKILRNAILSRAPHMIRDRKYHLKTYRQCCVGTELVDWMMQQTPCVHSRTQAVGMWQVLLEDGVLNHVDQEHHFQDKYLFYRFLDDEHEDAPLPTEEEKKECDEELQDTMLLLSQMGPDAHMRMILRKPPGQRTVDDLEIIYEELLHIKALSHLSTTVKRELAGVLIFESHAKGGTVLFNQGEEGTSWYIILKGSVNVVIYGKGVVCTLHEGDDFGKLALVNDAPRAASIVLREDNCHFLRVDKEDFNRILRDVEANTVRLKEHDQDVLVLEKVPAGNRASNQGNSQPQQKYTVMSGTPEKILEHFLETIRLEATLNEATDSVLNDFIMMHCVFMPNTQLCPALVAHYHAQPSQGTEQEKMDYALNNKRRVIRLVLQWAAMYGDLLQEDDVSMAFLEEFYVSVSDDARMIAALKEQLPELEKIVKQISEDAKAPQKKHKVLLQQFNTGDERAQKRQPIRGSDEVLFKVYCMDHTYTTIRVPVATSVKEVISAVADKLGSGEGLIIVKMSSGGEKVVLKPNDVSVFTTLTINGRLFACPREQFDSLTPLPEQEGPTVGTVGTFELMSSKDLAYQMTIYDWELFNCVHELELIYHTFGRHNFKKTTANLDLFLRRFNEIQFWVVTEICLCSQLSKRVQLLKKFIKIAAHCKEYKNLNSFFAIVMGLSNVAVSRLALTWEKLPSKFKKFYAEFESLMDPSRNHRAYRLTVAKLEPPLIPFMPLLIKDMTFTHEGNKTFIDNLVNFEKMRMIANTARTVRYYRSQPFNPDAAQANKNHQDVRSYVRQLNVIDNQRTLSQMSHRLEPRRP
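EPAC2 (100 nM) mixed with Rap1B loaded with BODIPY-GDP (250 nM) plus 50 uM unlabeled GDP; compounds pinned in, 5 min RT, then read every 5 min for 30 min (ex 480, em 540 nm). Normalized to cAMP control.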
EPAC2 antagonist = qHTS for Antagonist of cAMP-regulated guanine nucleotide exchange factor 2 (EPAC2): primary screen. EPAC2 GEF exchange of Rap1B-BODIPY-GDP, fluorescence. AID 720708, 2013. hit rate 0.18% among 360,000. Potency, µM (highest dose often 114 µM), for inactives: at the top dose activity, negative = inhibition, most hits filed as inhibitors; note: % is set by controls: 0 for no effect and ±100 for the full control effect; nearly all actives have a fitted effect of over 45% in size
EPAC1 antagonist = qHTS for Antagonist of cAMP-regulated guanine nucleotide exchange factor 3 (EPAC1): primary screen; Potency, µM (doses to about 115 µM), for the others: at the highest dose activity change, negative = inhibition, hits mostly inhibitors; EPAC1 GEF assay, Rap1b-BODIPY-GDP exchange fluorescence; Rap guanine nucleotide exchange factor 3 (Homo sapiens), O95398; hit rate 0.14% among 360,000;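 note: plate controls were vehicle for no effect and positive control for full effect; nearly all actives have a fitted effect of over 50% in size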
EPAC1 agonist = qHTS for Agonist of cAMP-regulated guanine nucleotide exchange factor 3 (EPAC1): primary screen. Rap guanine nucleotide exchange factor 3 (Homo sapiens), O95398. EPAC1 agonist qHTS, biochemical assay; response scale: 100% = response to 6.5 mM cAMP. Potency, µM (series often up to 154 µM), inactives show at the highest dose activation, usual class: activators. hit rate 0.073% among 360,000; note: nearly all actives have a fitted effect of over 60% in size
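EPAC1 100 nM, Rap1B–BODIPY-GDP 250 nM, unlabeled GDP 50 uM; compound titration; 5 min RT; kinetic read ex480/em540 at 5-min intervals ×30 min; data normalized to 6.5 mM cAMP agonist control.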
USP1-UAF1 inh = Inhibitors of USP1/UAF1: Primary Screen | Potency, µM (top dose mostly 57.1 µM), without a hit: top-dose activity change, negative = inhibition, most hits filed as inhibitors | Ubiquitin carboxyl-terminal hydrolase 1 (Homo sapiens), O94782 | recombinant USP1/UAF1, Ub-Rhodamine cleavage fluorescence | hit rate 0.23% among 390,000; note: % is set by controls: 0 for no effect and ±100 for the full control effect; nearly all actives have a fitted effect of over 60% in size
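Step one: compound is pinned into 1nM USP1/UAF1 in HEPES pH 7.8 buffer with TCEP. Step two: 15 min room-temperature incubation. Step three: Ub-Rho (150nM final) starts cleavage, tracked by fluorescence over six one-minute reads.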
Numbers without * were called inactive; ? = inconclusive; / = no result given. Calls come from the whole dose curve; as a rule, active = well fitted curve in the direction sought with a large enough effect; inconclusive = small, poorly fitted or top-dose-only effect, or another doubt; inactive = no such curve, though single readings can be large; an effect the other way counts as inactive or inconclusive. Potency is the fitted concentration of half-maximal effect.

SMILES | EPAC2 agonist | EPAC2 antagonist | EPAC1 antagonist | EPAC1 agonist | USP1-UAF1 inh
CCC[C@H]1CC(=O)C=C(c2ccsc2)ON1C(=O)OC(C)(C)C | 9% | 18µM* | -10% | -19% | -22%
Cc1ccc(C)c(NC(=O)Cc2coc3cc(C)cc(C)c23)c1 | / | / | / | / | 3%
CCOc1ccccc1NC(=O)Cn1cnc2onc(-c3ccc(F)cc3)c2c1=O | / | / | / | / | -30%
Cc1cc(Oc2ccc(Br)cc2)nc(SCC(=O)c2ccccc2)n1 | 5% | -7% | -3% | 2% | -21%
O=C(CN1C(=O)c2ccccc2C1=O)Nc1cccc2cccnc12 | 7% | -2% | -3% | -8% | -12%
COc1cc2ccccc2cc1C(=O)N1CC(C)CC(C)C1 (stereo not drawn) | 9% | 28µM* | -4% | -3% | -5%
CCOc1ccc(S(=O)(=O)Nc2ccc(O)c(Sc3ncn[nH]3)c2)cc1 | 3% | 1% | 12% | -2% | -11%
Cc1ccc(S(=O)(=O)/N=C2\C(=O)c3ccccc3C([O-])=C2n2cc[n+](CCC(C)C)c2)cc1 | -7% | 8% | -5% | -1% | ?
Cc1ccc(N2C(=O)[C@@H]3[C@H](C2=O)C2c4ccccc4C=CN2[C@@H]3C(=O)c2ccco2)c(C)c1 (stereo partly drawn) | 11% | -5% | ? | 4% | 4µM*
COc1ccc(/C=C2/SC(=S)N(Cc3ccccc3)C2=O)cc1O | 11% | -1% | -21% | 21% | -10%
Cc1cccc(N(CC(O)Cn2c3ccccc3c3ccccc32)S(=O)(=O)c2ccc(F)cc2)c1 (stereo not drawn) | / | / | / | / | -13%
COc1ccc(CNC(=O)c2oc3c(c2C)-c2nn(Cc4ccccc4Cl)cc2CC3)cc1 | / | / | / | / | -27%
COc1ccc(CNC(=O)Cc2c(C)c3ccc(O)cc3oc2=O)cc1 | / | / | / | / | -23%
COc1ccccc1Nc1nn2c(=O)c3ccc(C(=O)NCCC4=CCCCC4)cc3nc2s1 | / | / | / | / | -26%
Cc1ccc[n+](-c2nc([O-])sc2C=O)c1 | ? | 45% | 36% | ? | 28µM*
COc1cc2ccccc2cc1C(=O)N1CCCC1 | 5% | 2% | 1% | 17% | -11%
Cc1ccc(SCC(=O)OCC(=O)N(C)CC(=O)Nc2ccc(F)cc2)cc1C | 4% | -10% | -26% | 126µM* | -20%
O=c1c2cc([N+](=O)[O-])cc([N+](=O)[O-])c2[nH]n1-c1ccccc1 | -17% | 45µM* | ? | -12% | -21%
Cn1c(NCc2ccccc2F)nc2ccccc21 | / | / | / | / | -10%
CC(C)CC1=NN2C(=N)/C(=C\c3coc4ccccc4c3=O)C(=O)N=C2S1 | 63µM* | 159% | 97% | 63µM* | 28µM*
O=C(O)c1cc(O)c2c(c1)[C@H]([C@H]1c3cc(C(=O)O)cc(O)c3C(=O)c3c(O[C@@H]4O[C@H](CO)[C@@H](O)[C@H](O)[C@H]4O)cccc31)c1cccc(OC3O[C@H](CO)[C@@H](O)[C@H](O)[C@H]3O)c1C2=O (stereo partly drawn) | 2% | ? | 3.5µM* | -8% | 7.1µM*
O=S(=O)(O)c1cc(O)c(N=Nc2ccc(O)cc2O)c2ccccc12 | 12% | 45µM* | 79µM* | -8% | ?
Cc1cc(C)c2sc(N(CCCN(C)C)C(=O)c3ccc(S(=O)(=O)N(C)C4CCCCC4)cc3)nc2c1 | -6% | -5% | -15% | 45µM* | -5%
CCN(Cc1ccc(OC)cc1)c1ccc(-c2nc(-c3ccncc3)no2)cc1[N+](=O)[O-] | / | / | / | / | -15%
O=C1S/C(=C/c2ccccc2)C(=O)N1CC(O)Cn1c2ccccc2c2ccccc21 (stereo not drawn) | 1% | 6% | -4% | -3% | -22%
SMILES | EPAC2 agonist | EPAC2 antagonist | EPAC1 antagonist | EPAC1 agonist | USP1-UAF1 inh
O=C1/C(=C\c2cc(Cl)c(O)c(Cl)c2)SC(=S)N1Cc1ccccc1 | ? | 92% | 270% | -8% | 4µM*
CC(=Nc1ccc(C)cc1)c1sc2ccccc2c1O | ? | 11% | -6% | ? | ?
Cc1ccc(NC2=C/C(=N/S(=O)(=O)c3cccs3)c3ccccc3C2=O)cc1 | -8% | 6% | -15% | 1% | ?
O=C(CSc1nc2c(c(=O)[nH]1)CN(Cc1ccc3c(c1)OCO3)CC2)Nc1ccc(F)cc1 | / | / | / | / | -22%
O=c1cc(-c2ccccc2)nc2c(-c3ccccc3)c(C(F)(F)F)[nH]n12 | -5% | 18µM* | ? | -5% | -23%
CCCCOc1ccc(CNC(=O)c2cccc(NC(=O)N3CCSc4ncccc43)c2)cc1 | / | / | / | / | -25%
O=C(CSc1nc2c(sc3ccccc32)c(=O)n1CCCN1CCOCC1)NCC1CCCO1 (stereo not drawn) | 6% | 2% | -9% | 4% | -5%
CCCC[C@@H]1C[C@H]1[C@@H](NC(=O)c1cccs1)c1ccc(Cl)cc1 | 2% | ? | -17% | 2% | -13%
Cc1ccc2c(=O)cc(C(=O)Nc3ccc(S(=O)(=O)Nc4nc(C)cc(C)n4)cc3)oc2c1 | / | / | / | / | -13%
CCOC(=O)C1=C(C)N[C@@]2(O)c3ccccc3C(=O)[C@@]12O | 4% | 14% | -3% | 3% | -21%
CCn1cc(/C=C/c2cc[n+](C)cc2)c2ccccc21 | ? | 45% | 6% | -7% | ?
O=C1c2cccc3c(O)ccc(c23)C(=O)N1Cc1ccccc1 | 89µM* | 277% | 227% | 100µM* | 6.3µM*
O=C1C(=O)c2ccccc2C(O)=C1CCCCl | -4% | 3% | -13% | 0% | 20µM*
CCOc1ccc(NC(=S)Nc2ccc3nsnc3c2)cc1 | 12% | 3% | -8% | 9% | 28µM*
COc1ccc(NC(=O)NS(=O)(=O)c2ccc(C)cc2)cn1 | 11% | 27% | 109% | 100µM* | ?
COc1cccc(CN2C(=O)C(C)Oc3ccccc32)c1 (stereo not drawn) | 1% | -16% | -8% | 12% | -13%
CCN(CC)c1nc(N)c2c(N)n(-c3ccccc3C)c(=S)c(C#N)c2c1C#N | -10% | -7% | 89µM* | -23% | -22%
CCOc1cccc2sc(N(Cc3cccnc3)C(=O)c3ccco3)nc12 | / | / | / | / | -4%
CC(=O)c1cccc(-c2ccc3c(=O)[nH]c(Nc4ccccc4)cc3c2)c1 | 8% | 5% | 50µM* | 13% | 3.2µM*
COc1ccc(-c2nc(SCC(=O)Nc3ccc4c(c3)OCO4)c(-c3ccccc3)[nH]2)cc1 | / | / | / | / | -11%
CCC(=O)NC(c1cccs1)c1cc(Cl)c2ccccc2c1O (stereo not drawn) | 22% | 79µM* | -24% | 4% | /
COc1ccc(-c2csc3ncn(-c4ccc(C)cc4)c(=O)c23)cc1OC | 6% | 45µM* | -27% | 0% | -18%
